From PubChem BioAssay (NCATS)
Several values for one entry are separate records, joined by “and”; a condition that tells them apart may be missing. Equal values may be shown once. Results filed as inconclusive are left out. Activity calls are given as the source filed them. Unless noted, the call rests on the fitted dose curve; in most records, active means well fitted curve in either direction with a large enough effect (not every such curve was filed as active); inconclusive means small, poorly fitted or top-dose-only effect, or another doubt; inactive means flat fitted curve, though single readings scatter.

How the values were obtained:
[1] = Stat Signaling Pathway (AID 446); conditions: ME-180 SIE beta-lactamase reporter, IL-6 stimulated, 5 h;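 further: ME-180 cervical cancer cells given 40 pM IL-6 alongside compound; SIE-controlled beta-lactamase reporter measured as 460/530 nm FRET emission ratio; on the % scale 0 is the no-effect control and ±100 the full control effect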
In short: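 ME-180 cells carrying a SIE-driven beta-lactamase reporter are stimulated with 40 pM IL-6 for 5 h at 37C in the presence of compound. The 460/530 nm FRET substrate ratio is read after 2.5 h at RT. Data are normalised to 300 pM IL-6 and to 125 nM JAK inhibitor controls.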

[2] = biological target: Mitogen-activated protein kinase 10 (Mus musculus) (UniProt Q61831); test: JNK3 AlphaScreen Assay (AID 530); conditions: JNK3 lysate, c-Jun phosphorylation; series mostly up to 57.1 µM;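 further: kinase came from lysate of stimulated human HepG2 cells; signal reports phosphorylation of biotinylated GST-cJun 1-79 at Ser73 with 10 µM ATP; on the % scale 0 is the no-effect control and ±100 the full control effect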
In short: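 qHTS format: compounds tested as titrations against IL-1beta/TNF-alpha-activated HepG2 lysate JNK3 with biotin-GST-cJun substrate and 10 uM ATP at room temperature. Loss of anti-phospho-cJun AlphaScreen signal indicates inhibition.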

[3] = biological target: Glucocorticoid receptor (Homo sapiens) (UniProt P04150); test: GR-GFP Redistribution (AID 450;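 active means compounds whose dose series gives a full or clear partial fitted curve of increased nuclear translocation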; further: potency means the concentration at half of the fitted maximal effect); conditions: U2OS GR-GFP nuclear translocation, laser cytometry, 2 h
[4] = biological target: Glucocorticoid receptor (Homo sapiens) (UniProt P04150); test: GR-EFC Redistribution (AID 451; calls by dose curve; further: potency means the concentration at half of the fitted maximal effect); conditions: CHO-K1 GR-EFC translocation, beta-gal luminescence, 2 h
In short: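 CHO-K1 cells expressing nuclear EA and GR-ED fragments of b-gal; compounds titrated up to 46 uM final, 2 h at 37 C. GR nuclear translocation read as complemented b-gal luminescence after 1 h RT detection.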

[5] = biological target: 3',5'-cyclic-AMP phosphodiesterase 4B (Homo sapiens) (UniProt Q07343); test: qHTS Assay for Inhibitors of PDE-IV (AID 607; active means well fitted activation curve with a large enough effect in the main read-out, with a control signal flat, not every such curve was filed as active; further: % of control where 0% means no effect); conditions: HEK293 ACTOne CNG channel cells, membrane potential fluorescence; series mostly up to 22.9 µM
In short: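 HEK293 ACTOne cells with CNG channel (1000/well), endogenous PDE4; membrane potential dye, compounds up to 22.9 uM final. Fluorescence Ex 535/Em 590; RO 20-1724 (100 uM final) as reference.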

[6] = Cell Viability - N2a (AID 540; active means well fitted curve in the direction sought with a large enough effect; an effect the other way counts as inactive or inconclusive;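 further: plate controls were DMSO alone for no effect and tamoxifen control for full effect; nearly all actives have a fitted effect of over 45% in size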); conditions: N2a mouse neuroblastoma cell viability; activity change, negative = cytotoxicity: at 92.2 µM (top of the series)
In short: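 First, 1500 N2a cells per well incubate 5 hr at 37 °C; next, compounds are added and incubated 40 hr at 37 °C; finally CellTiter-Glo is added and luminescence read after 20 min, with AC50 derived by Hill modeling.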

[7] = Cell Viability - NIH 3T3 (AID 541; active means well fitted curve in the direction sought with a large enough effect; an effect the other way counts as inactive or inconclusive;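 further: cells exposed to compound for 40 hours; plate controls were DMSO alone for no effect and tamoxifen positive control for full effect; nearly all actives have a fitted effect of over 25% in size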); conditions: NIH 3T3 cell viability, qHTS; activity change, negative = cytotoxicity: at 92.2 µM (top of the series)
In short: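 AC50 values reflect concentration-dependent loss of intracellular ATP in NIH 3T3 cells after 40 hr treatment in complete culture medium, quantified by luciferase-based luminescence.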

[8] = Cell Viability - HUV-EC-C (AID 542; active means well fitted curve in the direction sought with a large enough effect; an effect the other way counts as inactive or inconclusive;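 further: cells exposed to compound for 40 hours; on the % scale 0 is the no-effect control and ±100 the full control effect; nearly all actives have a fitted effect of over 35% in size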); conditions: HUV-EC-C endothelial cell viability, qHTS; series mostly up to 92.2 µM
In short: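 Decrease in cellular ATP, quantified by luciferase luminescence, reflects toxicity in normal human vascular endothelial HUV-EC-C cells given compound for 40 hr in complete culture medium. Values are AC50s from concentration-response curves.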

[9] = Cell Viability - H-4-II-E (AID 543; active means well fitted curve in the direction sought with a large enough effect; an effect the other way counts as inactive or inconclusive;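 further: cells exposed to compound for 40 hours; on the % scale 0 is the no-effect control and ±100 the full control effect; nearly all actives have a fitted effect of over 35% in size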); conditions: H-4-II-E rat hepatoma viability; series mostly up to 92.2 µM
In short: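 Here, cytotoxicity is measured in the rat hepatoma line H-4-II-E as loss of intracellular ATP after 40 hr compound treatment, detected by luciferase luminescence.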

[10] = Cell Viability - Renal Proximal Tubule (AID 545; active means well fitted curve in the direction sought with a large enough effect; an effect the other way counts as inactive or inconclusive;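 further: cells exposed to compound for 40 hours; nearly all actives have a fitted effect of over 40% in size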); conditions: renal proximal tubule cells viability, primary cells of rat origin; activity change, negative = cytotoxicity: at 91.7 µM (top of the series)
In short: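 Primary rat renal proximal tubule cells (1000/well) were treated with compounds for 40 hr at 37 °C in complete medium. Intracellular ATP was measured by CellTiter-Glo luminescence, and AC50 values came from Hill-equation fits of concentration-response data.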

[11] = Cell Viability - Mesenchymal (AID 546; active means well fitted curve in the direction sought with a large enough effect; an effect the other way counts as inactive or inconclusive;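 further: cells exposed to compound for 40 hours before reading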); conditions: mesenchymal cells viability, qHTS; activity change, negative = cytotoxicity: at 91.7 µM (top of the series)
In short: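 Human kidney mesenchymal cells from normal renal glomeruli, 1000 cells/well, rested 5 hr at 37 °C, then treated 40 hr at 37 °C in complete medium. Cellular ATP read by CellTiter-Glo luminescence; AC50 from Hill-equation fits.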

[12] = Cellular Toxicity (caspase-3) HUV-EC-C (AID 656; active means well fitted curve in the direction sought with a large enough effect; an effect the other way counts as inactive or inconclusive); conditions: HUV-EC-C cells, caspase-3 activation (apoptosis), vehicle = 0, 100 µM tamoxifen = 100%; series mostly up to 92.2 µM
In short: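 HUV-EC-C endothelial cells, 1000/well, were pre-incubated 5 hr at 37°C, then exposed to compounds for 16 hr at 37°C. Caspase-Glo 3/7 luminescence was read after 20 min at room temperature. AC50 came from Hill fits, normalized to DMSO and 100 uM tamoxifen.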

[13] = Cellular Toxicity (caspase-3) SHSY5Y (AID 657; active means well fitted curve in the direction sought with a large enough effect; an effect the other way counts as inactive or inconclusive); conditions: SH-SY5Y caspase-3 activation, DMSO zero, 10 µM staurosporine = 100%; series mostly up to 91.7 µM
In short: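 SH-SY5Y human neuroblastoma cells (1500/well) were treated with compounds for 16 h at 37 °C, then Caspase-Glo 3/7 luminescence was read after 1 h at room temperature. Data normalized to DMSO and 10 uM staurosporine; AC50 from Hill fits.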

[14] = Cellular Toxicity (caspase-3) BJ (AID 658; active means well fitted curve in the direction sought with a large enough effect; an effect the other way counts as inactive or inconclusive); conditions: BJ fibroblasts, luminescence, normalized: DMSO 0%, staurosporine 100%; series mostly up to 91.7 µM
In short: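 BJ human foreskin fibroblasts, 1000 cells/well, treated 16 hours at 37 °C in complete medium; caspase 3/7 activity by Caspase-Glo luminescence after 1 hr at room temperature. Normalized to DMSO and 10 uM staurosporine; AC50 from Hill fits.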

[15] = Cellular Toxicity (caspase-3) MRC-5 (AID 659; active means well fitted curve in the direction sought with a large enough effect; an effect the other way counts as inactive or inconclusive); conditions: MRC-5 cells, luminescence, normalized: DMSO 0%, 10 µM staurosporine 100%; series mostly up to 91.7 µM
In short: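 MRC-5 human normal lung fibroblasts, 1500 cells/well, treated 16 h at 37 °C in complete medium. Caspase 3/7 measured by Caspase-Glo luminescence after 1 h at room temperature. Normalized to DMSO and 10 uM staurosporine; AC50 from Hill fit.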

[16] = Cellular Toxicity (caspase-3) Mesangial (AID 660; active means well fitted curve in the direction sought with a large enough effect; an effect the other way counts as inactive or inconclusive;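 further: combined caspase 3 and 7 activity read by Caspase-Glo luminescence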); conditions: mesangial cells; Potency: caspase-3 activation; series mostly up to 91.7 µM
In short: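 Concentration-response qHTS: compound-induced rise in caspase 3/7 luminescence in human mesangial cells after 16 h, normalized to DMSO and 100 uM tamoxifen controls.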

[17] = Cellular Toxicity (caspase-3) H-4-II-E (AID 663; active means well fitted curve in the direction sought with a large enough effect; an effect the other way counts as inactive or inconclusive;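 further: cells exposed to compound for 16 hr before readout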); conditions: H-4-II-E rat hepatoma, scaled: DMSO 0%, 100 µM tamoxifen 100%; at 92.2 µM (top of the series)
In short: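 Rat hepatoma H-4-II-E cells (1500/well) plated 5 hr, then exposed to compound titrations for 16 hr at 37 °C. Caspase-Glo 3/7 luminescence read after 20 min at RT; data normalized to DMSO and 100 uM tamoxifen, AC50 from Hill fits.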

[18] = Cellular Toxicity (caspase-3) Hek293 (AID 664; active means well fitted curve in the direction sought with a large enough effect; an effect the other way counts as inactive or inconclusive;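 further: cells exposed to compound for 16 h at 37 °C before readout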); conditions: HEK293 caspase-3 activation, DMSO = 0%, 100 µM tamoxifen = 100%; at 92.2 µM (top of the series)
In short: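 Activation of caspase-3/7 is measured as increased luminescence from cleaved peptide-aminoluciferin substrate in HEK293 cells treated 16 hours at 37 °C. AC50 values come from Hill-equation fits of concentration-response data.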

[19] = Cellular Toxicity (caspase-3) N2a (AID 665; active means well fitted curve in the direction sought with a large enough effect; an effect the other way counts as inactive or inconclusive;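 further: compound exposure lasted 16 h at 37 °C before readout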); conditions: N2a cells, luminescence; Potency: caspase-3 activation; series mostly up to 92.2 µM
In short: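 Plated mouse neuroblastoma N2a cells received titrated compounds for 16 h in complete medium. Caspase activity was then detected with a peptide-aminoluciferin luminescent reagent.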

[20] = Cellular Toxicity (caspase-3) NIH 3T3 (AID 666; active means well fitted curve in the direction sought with a large enough effect; an effect the other way counts as inactive or inconclusive;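 further: caspase signal read after 16 h compound exposure; 0% = DMSO basal and 100% = 100 µM tamoxifen stimulation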); conditions: NIH 3T3 caspase-3 activation, apoptosis/toxicity; series mostly up to 92.2 µM
In short: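 Concentration-response qHTS in NIH 3T3 mouse fibroblasts scores caspase-3/7 activation as rising luminescence after 16 hr compound exposure. Signals are scaled between DMSO-only and 100 uM tamoxifen.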

Glucocorticoid receptor (Homo sapiens), sequence (P04150 whole entry, looked up, the tested form may be a part): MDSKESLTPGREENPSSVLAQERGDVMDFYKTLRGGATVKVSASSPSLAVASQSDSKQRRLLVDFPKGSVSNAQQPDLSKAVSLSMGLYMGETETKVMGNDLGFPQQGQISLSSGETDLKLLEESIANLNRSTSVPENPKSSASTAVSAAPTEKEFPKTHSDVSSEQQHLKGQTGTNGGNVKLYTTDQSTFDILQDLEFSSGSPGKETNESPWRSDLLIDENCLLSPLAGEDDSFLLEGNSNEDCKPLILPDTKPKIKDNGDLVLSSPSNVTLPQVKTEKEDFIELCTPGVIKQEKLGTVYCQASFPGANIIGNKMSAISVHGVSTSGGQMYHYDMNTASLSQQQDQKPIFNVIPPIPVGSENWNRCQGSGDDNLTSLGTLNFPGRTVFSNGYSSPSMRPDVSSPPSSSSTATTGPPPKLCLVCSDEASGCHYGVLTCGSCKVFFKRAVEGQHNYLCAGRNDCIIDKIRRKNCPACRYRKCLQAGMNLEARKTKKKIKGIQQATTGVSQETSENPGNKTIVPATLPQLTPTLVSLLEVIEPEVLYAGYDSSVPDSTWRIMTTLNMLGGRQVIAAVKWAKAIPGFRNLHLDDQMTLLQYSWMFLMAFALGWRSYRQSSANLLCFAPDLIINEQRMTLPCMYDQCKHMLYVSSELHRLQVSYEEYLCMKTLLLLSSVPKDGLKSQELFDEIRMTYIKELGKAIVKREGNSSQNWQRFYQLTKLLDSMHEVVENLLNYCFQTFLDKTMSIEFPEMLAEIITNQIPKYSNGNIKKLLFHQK
3',5'-cyclic-AMP phosphodiesterase 4B (Homo sapiens), sequence (Q07343 whole entry, looked up): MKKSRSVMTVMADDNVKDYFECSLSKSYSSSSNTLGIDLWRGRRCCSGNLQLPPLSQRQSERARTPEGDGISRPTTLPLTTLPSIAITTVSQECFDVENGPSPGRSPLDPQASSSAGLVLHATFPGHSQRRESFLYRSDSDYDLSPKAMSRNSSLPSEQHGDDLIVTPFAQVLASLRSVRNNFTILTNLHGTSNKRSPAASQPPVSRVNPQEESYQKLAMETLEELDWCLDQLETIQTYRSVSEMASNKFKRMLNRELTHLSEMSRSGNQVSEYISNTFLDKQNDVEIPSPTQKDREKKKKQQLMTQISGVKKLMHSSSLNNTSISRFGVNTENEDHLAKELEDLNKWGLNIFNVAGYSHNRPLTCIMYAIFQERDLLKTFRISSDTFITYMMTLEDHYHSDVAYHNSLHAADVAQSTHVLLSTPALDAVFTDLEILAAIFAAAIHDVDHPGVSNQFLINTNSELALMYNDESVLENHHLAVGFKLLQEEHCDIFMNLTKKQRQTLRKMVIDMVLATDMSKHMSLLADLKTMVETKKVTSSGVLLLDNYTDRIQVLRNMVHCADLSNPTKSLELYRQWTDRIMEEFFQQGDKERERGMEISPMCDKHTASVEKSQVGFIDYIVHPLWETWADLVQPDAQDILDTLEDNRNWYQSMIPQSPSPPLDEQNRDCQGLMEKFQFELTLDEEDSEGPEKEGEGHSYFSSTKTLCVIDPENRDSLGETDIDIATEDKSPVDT

NO
inactive: activity, negative = inhibition ([1]; at 38 µM (top of the series)) 11.6% | Potency [2]

C=C[C@H]1CN2CC[C@@H]1C[C@@H]2[C@@H](O)c1ccnc2ccc(OC)cc12
inactive: activity, negative = inhibition ([1]; at 38 µM (top of the series)) -15% and 18.5% | Potency [2]

O=C(Nc1ccccc1)c1cc([N+](=O)[O-])ccc1Cl
inactive: activity, negative = inhibition ([1]; at 38 µM (top of the series)) -18.8% | Potency [3] > 46 µM | Potency [4] > 46 µM | Potency [2] | outcome [5]

C[N+](C)(CCCCCC[N+](C)(C)CCCN1C(=O)c2cccc3cccc(c23)C1=O)CCCN1C(=O)c2cccc3cccc(c23)C1=O
inactive: activity, negative = inhibition ([1]; at 38 µM (top of the series)) 0.109% | Potency [3] > 46 µM | Potency [4] > 46 µM | Potency [2] | outcome [5]

CN=c1nc(-c2ccccc2)n(-c2ccccc2)s1
inactive: activity, negative = inhibition ([1]; at 38 µM (top of the series)) 8.46% | Potency [3] > 46 µM | Potency [4] > 46 µM | Potency [2] | outcome [5]

CCCN(CC1CC1)c1nc(C)nc(Nc2c(Cl)cc(Cl)cc2Cl)c1Cl
inactive: activity, negative = inhibition ([1]; at 38 µM (top of the series)) -12.8% | Potency [3] > 46 µM | Potency [4] > 46 µM | outcome [5]

Nc1ccc(O)c(C(=O)O)c1
inactive: activity, negative = inhibition ([1]; at 17.2 µM (top of the series)) -23.9% | Potency [3] > 20.6 µM | Potency [4] > 20.6 µM | Potency [2] | Potency [6] | Potency [7] | Potency [8] | Potency [9] | activity change, negative = cytotoxicity [10] 10.5% | Potency [11] | outcome [12] | outcome [13] | outcome [14] | outcome [15] | Potency [16] | caspase-3 activation [17] -0.695% | caspase-3 activation [18] 0.369% | Potency [19] | Potency [20]
